Results reported in PubChem BioAssay (Tox21).
Records with an inconclusive call do not appear. A number with no mark means an inactive call. The source made the active and inactive calls. Calls follow the shape of the dose curve; as a rule, active = well fitted cell-killing curve with a large enough effect in the repeat runs; inconclusive = weak or mixed curves, or effect the other way; inactive = no such curve, though single readings can be large or run the other way.

Assay: qHTS assay for identifying genotoxic compounds that show differential cytotoxicity against isogenic chicken DT40 cell lines with known DNA damage response pathways - wild type cell line (AID 743012); also: nearly all actives have a fitted effect of over 60% in size
Settings: DT40 wild type chicken cells viability, CellTiter-Glo, 40 h; series mostly up to 68.4 µM; activity change, negative = cytotoxicity: at the top concentration
From the text: U.S. Tox21 Program National Center for Advancing Translational Sciences [NCATS] NIH Chemical Genomics Center [NCGC] U.S. Environmental Protection Agency [EPA] National Institutes of Environmental Health Sciences [NIEHS] National Toxicology Program [NTP] U.S. Food and Drug Administration [FDA] Tox21 Assay Overview: DNA repair pathways play a critical role in cellular homeostasis by repairing DNA damage induced by endogenous processes and xenobiotics. Isogenic chicken DT40 cell lines deficient in different DNA repair pathways can be used to identify genotoxic compounds and aid in characterizing the nature of the DNA damage induced. Two DNA repair-deficient cell lines with disrupted genes, Rad54/Ku70 or Rev3, were used to screen the Tox21 10K compound library. Possible genotoxicity was based on the presence of a significant increase in cytotoxicity in one or more of the DNA repair-deficient cell lines compared to that observed in the parental DNA repair-proficient cell line. CellTiter Glo viability assay (Promega, Madison, WI) was used to measure cell viability in these cells after compound treatment. This assay includes the data from the wild type cell line.
Tox21 Assay Protocol Summary: 300 DT40 wild type cells in 5 uL/well were dispensed into white, solid-bottom 1536-well plates using a Multidrop Combi (ThermoFisher Scientific, Waltham, MA) dispenser. After the assay plates were incubated at 37 C/5% CO2 for approximately 0.5 hour, 23 nL of compounds dissolved in DMSO, positive controls or DMSO only was transferred into the assay plate by a pintool work station (Kalypsys, San Diego, CA). The assay plates were incubated at 37 C/5% CO2 for 40 hours. After 5 uL per well of CellTiter-Glo reagent was added into each well of the assay plates, the plates were incubated for 30 min at room temperature and the luminescence intensity of the plates was measured using a ViewLux (PerkinElmer, Shelton, CT) plate reader.
% is scaled to controls: 0 for no effect and ±100 for the full control effect; potency is read from the fitted curve at half-maximal effect.

| SMILES | activity change, negative = cytotoxicity | Potency |
| --- | --- | --- |
| CCOC(=O)c1ncn2c1CN(C)C(=O)c1cc(F)ccc1-2 | 1.83% |  |
| O=C1CCCC(=O)O1 | -12.9% |  |
| CC(=O)CCCCn1c(=O)c2c(ncn2C)n(C)c1=O | 6.92% [at 31.4 µM] |  |
| CC(=O)Nc1cccc(C)c1 | 3.01% [at 95 µM] |  |
| O=C(NCCN1CCOCC1)c1ccc(Cl)cc1 |  | inactive |
| CCCCC(CC)COCCO (stereo not given) | 16.1% |  |
| CCCCCCCC/C=C\CCCCCCCC(=O)OCCCC | 13.5% [at 31.4 µM] |  |
| C=C(C)C(=O)OCC(C)(C)COC(=O)C(=C)C | 5.85% |  |
| Cc1cccc(C)c1NC(=O)c1ccccc1C(=O)O | 2.1% |  |
| CCCOC(OCCC)OCCC | 12.5% |  |
| Cc1cc(NC(=O)C2=C(O)c3ccccc3S(=O)(=O)N2C)no1 | 0.0716% |  |
| Nc1ccc2cc(S(=O)(=O)O)cc(O)c2c1 | 9.76% |  |
| CCCCNc1ccc(C(=O)OCCN(C)C)cc1 |  | 5.07 µM (active) |
| CN(C)C(=O)CNC(=O)Cc1ccccc1 | 6.57% |  |
| CCCCN | 10.1% |  |
| C=C(C)C1CCC(C)(O)CC1 (stereo not given) | 0.519% |  |
| Cc1ccccc1OCC(O)CO (stereo not given) | 2.7% |  |
| CCOC(=O)[C@H](CCc1ccccc1)N[C@@H](C)C(=O)N1C(=O)N(C)C[C@H]1C(=O)O | 13.8% |  |
| CCOCCOCCOCC | 12.2% |  |
| Cc1ccc2c(c1)OCC(=O)CO2 | 1.48% |  |

| SMILES | activity change, negative = cytotoxicity | Potency |
| --- | --- | --- |
| CCC(CC)CO | -5.66% |  |
| COc1ccc(S(=O)(=O)N2c3ccc(Cl)cc3[C@@](O)(c3ccccc3Cl)[C@H]2C(=O)N2CCC[C@@H]2C(N)=O)cc1OC | -14.8% |  |
| CC(N)C(=O)OC(C)(C)Cc1ccc(Cl)cc1 (stereo not given) |  | 21.1 µM (active) |
| O=C1c2ccccc2C(=O)C1c1ccccc1 | -0.696% [at 31.4 µM] |  |
| FC(F)(F)c1ccccc1-n1ccnc1 | -0.688% |  |
| N[C@@H](CCC(=O)N[C@@H](CS)C(=O)NCC(=O)O)C(=O)O | 5.71% |  |
| Nc1ncnc(Nc2ccccc2)n1 | 1.02% |  |
| O=C(O)Cc1ccc(Cl)cc1Cl |  | 61.1 µM (active) |
| O=C1c2ccccc2C(=O)c2cc(S(=O)(=O)O)ccc21 | 2.74% [at 95 µM] |  |
| O=C(CCN1CCN(CCO)CC1)N1c2ccccc2Sc2ccc(C(F)(F)F)cc21 |  | 26.6 µM (active) |
| COc1cc(C(=S)N2CCOCC2)cc(OC)c1OC | 0.954% |  |
| COCCOCCOCCOCCOCCO | 20.6% |  |
| CCC(C)NC(N)=O (stereo not given) | -3.61% |  |
| CC(C(=O)O)c1ccc2c(c1)CC(=O)c1ccccc1S2 (stereo not given) | 3.07% |  |
| O=S(=O)(O)c1ccc2cc(O)c(S(=O)(=O)O)cc2c1 | 3.23% |  |
| O=C(OCC(COC(=O)c1cccnc1)(COC(=O)c1cccnc1)COC(=O)c1cccnc1)c1cccnc1 | -0.0329% |  |
| O=C(O)Cc1cn(-c2ccccc2)nc1-c1ccc(Cl)cc1 | 11% |  |
| O=C(CCNNC(=O)c1ccncc1)NCc1ccccc1 | 17.4% |  |
| CC1=C(C(=O)O)N2C(=O)[C@@H](NC(=O)[C@H](N)c3ccc(O)cc3)[C@H]2SC1 | 0.357% [at 31.4 µM] |  |
| CCN1CCc2nc(N)oc2CC1 | 3.6% |  |
